# Measurements taken from PubChem BioAssay.
# Some of the results follow. Calls of active or inactive are those of the source.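 Rule for the calls, unless noted: active = mean inhibition above about 50% in the one-dose retest (limit read from the data); inactive = the rest.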
# Tests used:
# [1] = lowers stimulated NF-kB luciferase signal in Jurkat – cell-based, luminescence, single concentration, T-cell NF-kB inhibitor project, confirmation (AID 435020;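 active = inhibition reaching about 45% at 4 µM in either replicate, limit read from the data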;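 note: plate controls were PMA/ionomycin stimulated DMSO wells for no effect and unstimulated DMSO wells for full effect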); settings: PMA/ionomycin-induced, 16 h, at 4 µM, stronger effect = higher value
# [2] = PPC-1 cell viability loss – ATP content luminescence, cytotoxicity control for TRAIL apoptosis potentiator project, confirmation (AID 1447;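 active = reconfirmed compounds whose average cytotoxicity reaches 50% or more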;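 note: 0% = DMSO-treated cells and 100% = wells holding medium but no cells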); settings: PPC-1 viability, ATPlite luminescence, overnight; at 5 µM; stronger effect = higher value
# [3] = target: Sentrin-specific protease 8 (Homo sapiens) (UniProt Q96LD8); assay: human SENP8 peptidase blockers, hit retest – biochemical, luminescence, single concentration, confirmation (AID 488912;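 active = mean inhibition across replicates above about 50%, limit read from the data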); settings: Recombinant SENP8, Z-RLRGG-aminoluciferin luminescence, 60 min; at 12.5 µM; stronger effect = higher value
# [4] = target: Sentrin-specific protease 6 (Homo sapiens) (UniProt Q9GZR1); assay: inhibition of human SENP6 catalytic domain – biochemical, luminescence, single concentration, confirmation (AID 488915); settings: recombinant SENP6, Z-RLRGG-aminoluciferin luminescence; at 12.5 µM; stronger effect = higher value
# [5] = target: Sentrin-specific protease 7 (Homo sapiens) (UniProt Q9BQF6); assay: human SENP7 peptidase blockers, hit retest – biochemical, luminescence, single concentration, confirmation (AID 488917); settings: recombinant SENP7, Z-RLRGG-aminoluciferin luminescence, 40 min; at 12.5 µM; stronger effect = higher value
# [6] = target: Caspase-3 (Homo sapiens) (UniProt P42574); assay: human caspase-3 activity blockade, out-of-family – biochemical, single concentration, selectivity assay for SENP inhibitor project, confirmation (AID 488918;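 active = mean inhibition above about 50%, limit read from the data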;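 note: plate controls were enzyme with DMSO for no effect and wells without caspase-3 for full effect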); settings: purified caspase-3, Z-DEVD-aminoluciferin luminescence, 60 min; at 12.5 µM; stronger effect = higher value
# [7] = Ultra-Glo luciferase signal interference – biochemical, single concentration, SENP8 reaction pre-completed, artefact control for SENP inhibitor project, confirmation (AID 488919;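 active = mean inhibition above about 50% when retested at one dose, limit read from the data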;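 note: plate controls were DMSO wells with completed reaction for no effect and substrate without enzyme for full effect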); settings: Pre-incubated SENP8/Z-RLRGG-aminoluciferin, luciferase luminescence interference; at 12.5 µM; stronger effect = higher value
# [8] = target: Tumor necrosis factor receptor superfamily member 10B (Homo sapiens) (UniProt O14763); assay: viability loss of caspase-8 NB7 cells with TRAIL – with/without TRAIL, luminescence panel, confirmation (AID 651596; in the data active = activity above about 50%); settings: NB7 neuroblastoma + caspase-8, TRAIL sensitization, NB7 Caspase-8, with TRAIL, mean of runs, at 10 µM, stronger effect = higher value
# [9] = as above; settings: NB7 neuroblastoma + caspase-8, without TRAIL, NB7 Caspase-8, without TRAIL, mean of runs, at 10 µM
# Sequence of Sentrin-specific protease 6 (Homo sapiens) (Q9GZR1 628-1112 limits assumed): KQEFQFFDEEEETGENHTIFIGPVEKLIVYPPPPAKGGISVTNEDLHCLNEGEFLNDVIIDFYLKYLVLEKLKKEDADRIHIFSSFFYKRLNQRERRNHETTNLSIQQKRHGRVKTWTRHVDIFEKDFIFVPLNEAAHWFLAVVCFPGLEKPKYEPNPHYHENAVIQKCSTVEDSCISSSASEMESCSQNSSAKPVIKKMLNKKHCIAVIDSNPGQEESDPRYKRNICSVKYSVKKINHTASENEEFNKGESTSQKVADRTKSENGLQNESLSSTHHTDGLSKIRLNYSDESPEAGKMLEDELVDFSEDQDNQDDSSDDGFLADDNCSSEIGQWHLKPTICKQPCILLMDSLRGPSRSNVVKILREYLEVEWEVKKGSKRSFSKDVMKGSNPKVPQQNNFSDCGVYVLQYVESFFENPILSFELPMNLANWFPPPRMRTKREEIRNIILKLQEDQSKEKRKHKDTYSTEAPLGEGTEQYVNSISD
# Sequence of Sentrin-specific protease 8 (Homo sapiens) (Q96LD8 whole entry, looked up, the tested form may be a part): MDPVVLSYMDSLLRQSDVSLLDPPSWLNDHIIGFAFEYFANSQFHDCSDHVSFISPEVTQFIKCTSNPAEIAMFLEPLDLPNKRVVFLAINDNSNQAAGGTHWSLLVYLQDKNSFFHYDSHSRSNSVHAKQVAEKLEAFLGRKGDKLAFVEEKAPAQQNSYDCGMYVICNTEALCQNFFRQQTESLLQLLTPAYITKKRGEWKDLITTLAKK
# Sequence of Caspase-3 (Homo sapiens) (P42574 28-227 limits assumed): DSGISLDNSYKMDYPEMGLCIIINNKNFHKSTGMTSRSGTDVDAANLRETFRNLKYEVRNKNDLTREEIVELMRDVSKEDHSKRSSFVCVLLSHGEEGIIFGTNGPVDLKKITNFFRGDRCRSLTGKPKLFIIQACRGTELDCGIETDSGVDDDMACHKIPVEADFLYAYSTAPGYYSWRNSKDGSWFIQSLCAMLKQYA
# Sequence of Sentrin-specific protease 7 (Homo sapiens) (Q9BQF6 706-1050 limits assumed): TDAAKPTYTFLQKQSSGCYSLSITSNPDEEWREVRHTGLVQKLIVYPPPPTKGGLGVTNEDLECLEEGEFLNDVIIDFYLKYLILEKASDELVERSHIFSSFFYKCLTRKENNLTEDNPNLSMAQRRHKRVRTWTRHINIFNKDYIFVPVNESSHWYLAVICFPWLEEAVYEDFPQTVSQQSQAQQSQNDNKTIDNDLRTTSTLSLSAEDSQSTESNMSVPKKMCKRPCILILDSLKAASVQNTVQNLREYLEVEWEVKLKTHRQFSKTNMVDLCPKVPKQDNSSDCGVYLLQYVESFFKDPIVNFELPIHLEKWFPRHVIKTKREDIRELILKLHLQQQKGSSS
# Sequence of Tumor necrosis factor receptor superfamily member 10B (Homo sapiens) (O14763 whole entry, looked up): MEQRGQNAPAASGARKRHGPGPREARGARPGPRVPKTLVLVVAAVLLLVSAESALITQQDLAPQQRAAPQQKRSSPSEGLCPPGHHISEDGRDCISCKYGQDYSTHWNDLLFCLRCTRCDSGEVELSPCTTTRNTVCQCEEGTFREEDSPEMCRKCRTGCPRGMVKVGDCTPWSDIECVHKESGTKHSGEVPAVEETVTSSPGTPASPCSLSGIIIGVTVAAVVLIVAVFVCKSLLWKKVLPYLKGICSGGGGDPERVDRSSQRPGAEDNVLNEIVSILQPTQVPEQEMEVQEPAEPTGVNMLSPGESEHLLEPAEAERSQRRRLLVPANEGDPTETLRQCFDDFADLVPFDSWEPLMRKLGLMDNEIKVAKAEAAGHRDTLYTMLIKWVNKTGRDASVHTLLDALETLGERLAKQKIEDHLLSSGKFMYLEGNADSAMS
structure (smiles),measurement,setting,value
COc1ccc(CC(=O)Nc2nc(-c3ccc(F)c(F)c3)cs2)cc1OC,inhibition,[1],58.5% (active)
Cc1nnc(N/N=C/c2ccccn2)[nH]c1=O,inhibition,[1],63.8% (active)
Cc1cccc(N(C)C(=O)c2cc3c(=O)[nH]c4ccc(C)cc4c3s2)c1,inhibition,[1],16.9% (inactive)
O=C(Oc1ccc(-c2nc(-c3ccccn3)no2)cc1)c1ccccc1,cytotoxicity,[2],44.9% (inactive)
same,inhibition,[3],4.5% (inactive)
same,inhibition,[4],23.1% (inactive)
same,inhibition,[5],2.6% (inactive)
same,inhibition,[6],14.5% (inactive)
same,inhibition,[7],2.6% (inactive)
CCCC(=O)Nc1nc2ccc(NC(=O)c3c(F)c(F)c(OC)c(F)c3F)cc2s1,inhibition,[1],40.9% (active)
O=C(Nc1ccccc1Cl)/C(Cl)=C(\Cl)S(=O)c1ccccc1 (stereo not drawn),inhibition,[1],59.8% (active)
Clc1ccc(-c2cc(-c3ccccn3)on2)c(Cl)c1,cytotoxicity,[2],89.7% (active)
same,inhibition,[3],94.7% (active)
same,inhibition,[4],95.8% (active)
same,inhibition,[5],102% (active)
same,inhibition,[6],94.9% (active)
same,inhibition,[7],32.9% (inactive)
O=c1oc(/C=C/c2ccccc2)nc2ccccc12,cytotoxicity,[2],57.5% (active)
same,activity,[8],76.2%
same,activity,[9],79.7%
CC(C)CC(=O)N/C(N)=N/c1nc2ccccc2s1,inhibition,[1],-131% (inactive)
Cc1ccc2cc3cc(C(=O)N4CCCCCC4)oc3nc2c1,inhibition,[1],-90.9% (inactive)
same,inhibition,[3],41.9% (inactive)
same,inhibition,[4],47.9% (inactive)
same,inhibition,[5],79.7% (active)
same,inhibition,[6],62.2% (active)
same,inhibition,[7],47.7% (inactive)
Cc1c(C(=O)Nc2ccccn2)oc2ccc(Br)cc12,inhibition,[1],-77.2% (inactive)
same,inhibition,[3],14.3% (inactive)
same,inhibition,[4],18.5% (inactive)
same,inhibition,[5],27.6% (inactive)
same,inhibition,[6],22.7% (inactive)
same,inhibition,[7],17.1% (inactive)
